Source: PubChem BioAssay
Sampled rows, rich in hits. Any-hit rate of the full collection: about 2.3%.
FAS-TE inh = inhibitors of human fatty acid synthase thioesterase domain. P49327. 0.67% of 360,000 active. AID 602261. recombinant FAS-TE, OMFH fluorogenic substrate, fluorescence endpoint. inhibition, % at 15 µM;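 active = compounds whose normalised, plate-corrected inhibition of enzyme fluorescence in the single-dose primary screen is 50% or more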
Target sequence (P49327 whole entry, looked up, the tested form may be a part): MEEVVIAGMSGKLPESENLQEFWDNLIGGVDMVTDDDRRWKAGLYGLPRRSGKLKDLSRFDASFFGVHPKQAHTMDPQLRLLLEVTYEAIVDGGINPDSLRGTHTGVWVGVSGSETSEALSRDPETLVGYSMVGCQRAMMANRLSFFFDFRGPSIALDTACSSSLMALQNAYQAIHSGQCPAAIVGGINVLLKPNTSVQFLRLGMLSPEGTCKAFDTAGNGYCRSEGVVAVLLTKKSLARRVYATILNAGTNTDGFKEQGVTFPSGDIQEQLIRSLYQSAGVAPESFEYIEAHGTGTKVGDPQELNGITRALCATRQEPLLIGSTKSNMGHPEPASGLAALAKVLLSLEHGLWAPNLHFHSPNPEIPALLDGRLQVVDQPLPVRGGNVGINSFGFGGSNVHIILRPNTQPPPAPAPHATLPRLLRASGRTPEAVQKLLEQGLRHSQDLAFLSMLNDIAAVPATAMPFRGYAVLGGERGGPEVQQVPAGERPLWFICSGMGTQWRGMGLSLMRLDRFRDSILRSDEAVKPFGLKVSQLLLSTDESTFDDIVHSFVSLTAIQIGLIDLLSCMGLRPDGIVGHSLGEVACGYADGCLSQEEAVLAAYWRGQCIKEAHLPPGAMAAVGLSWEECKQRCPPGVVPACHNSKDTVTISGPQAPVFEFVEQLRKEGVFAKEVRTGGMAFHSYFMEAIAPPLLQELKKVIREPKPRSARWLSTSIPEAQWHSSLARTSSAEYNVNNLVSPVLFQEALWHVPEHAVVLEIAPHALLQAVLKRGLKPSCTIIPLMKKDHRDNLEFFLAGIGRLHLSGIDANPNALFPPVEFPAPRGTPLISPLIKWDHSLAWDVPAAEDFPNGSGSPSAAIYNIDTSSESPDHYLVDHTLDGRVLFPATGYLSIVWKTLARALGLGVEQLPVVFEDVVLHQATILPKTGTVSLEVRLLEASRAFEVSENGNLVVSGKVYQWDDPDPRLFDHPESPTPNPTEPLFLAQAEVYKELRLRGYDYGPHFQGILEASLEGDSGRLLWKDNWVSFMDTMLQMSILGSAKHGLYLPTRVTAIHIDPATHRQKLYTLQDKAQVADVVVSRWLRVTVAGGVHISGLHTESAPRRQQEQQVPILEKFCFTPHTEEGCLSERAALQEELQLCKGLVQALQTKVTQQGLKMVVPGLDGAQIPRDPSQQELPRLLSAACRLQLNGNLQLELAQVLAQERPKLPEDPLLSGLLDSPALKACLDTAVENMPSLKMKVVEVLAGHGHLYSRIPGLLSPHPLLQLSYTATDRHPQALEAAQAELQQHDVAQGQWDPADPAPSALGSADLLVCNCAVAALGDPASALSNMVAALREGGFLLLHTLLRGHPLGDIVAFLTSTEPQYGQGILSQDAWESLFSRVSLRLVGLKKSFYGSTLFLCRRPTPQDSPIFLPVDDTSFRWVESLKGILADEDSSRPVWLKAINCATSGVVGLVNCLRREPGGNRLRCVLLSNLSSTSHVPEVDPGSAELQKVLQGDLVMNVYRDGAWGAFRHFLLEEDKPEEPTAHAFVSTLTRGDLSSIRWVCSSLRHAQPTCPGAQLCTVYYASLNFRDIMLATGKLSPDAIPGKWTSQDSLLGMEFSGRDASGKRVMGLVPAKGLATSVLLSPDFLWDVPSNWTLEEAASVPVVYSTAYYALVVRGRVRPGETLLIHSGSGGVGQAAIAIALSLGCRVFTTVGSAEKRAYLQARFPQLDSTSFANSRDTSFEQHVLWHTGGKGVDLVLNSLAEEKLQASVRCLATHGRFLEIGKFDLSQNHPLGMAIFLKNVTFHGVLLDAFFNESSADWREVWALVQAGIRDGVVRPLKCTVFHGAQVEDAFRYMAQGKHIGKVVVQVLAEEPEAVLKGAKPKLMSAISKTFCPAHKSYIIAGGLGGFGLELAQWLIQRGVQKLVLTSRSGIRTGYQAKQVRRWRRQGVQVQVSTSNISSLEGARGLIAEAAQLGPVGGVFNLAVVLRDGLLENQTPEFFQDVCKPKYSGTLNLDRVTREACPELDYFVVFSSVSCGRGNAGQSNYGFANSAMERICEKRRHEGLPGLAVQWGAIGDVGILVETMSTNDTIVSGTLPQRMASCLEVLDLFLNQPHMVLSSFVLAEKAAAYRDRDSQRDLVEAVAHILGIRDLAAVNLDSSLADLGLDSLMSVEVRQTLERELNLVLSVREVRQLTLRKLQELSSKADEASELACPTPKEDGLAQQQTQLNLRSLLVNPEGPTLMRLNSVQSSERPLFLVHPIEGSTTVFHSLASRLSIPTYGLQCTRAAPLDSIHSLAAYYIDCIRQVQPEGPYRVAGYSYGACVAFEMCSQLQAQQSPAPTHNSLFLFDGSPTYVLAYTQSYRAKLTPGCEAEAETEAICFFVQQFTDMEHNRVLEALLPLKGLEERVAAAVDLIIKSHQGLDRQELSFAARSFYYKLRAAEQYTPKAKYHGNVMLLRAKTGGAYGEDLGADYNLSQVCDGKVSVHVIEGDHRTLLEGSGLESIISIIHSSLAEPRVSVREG
aDG glyco act = increases alpha dystroglycan glycosylation. 0.22% of 360,000 active. activation, % at 10 µM. AID 624168. Pro5-aDG cells, alpha-DG glycosylation AlphaScreen (IIH6); 0% Pro5, 100% B10-LARGE cell signal;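 active = activation of at least 8% versus controls, or a plate z-score of at least 8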;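 note: Pro5 are CHO cells carrying HIG-tagged alpha-DG that lacks glycosylation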
Cardio protect = protects H9c2 cardiomyocytes from peroxide injury; 0.63% of 360,000 active; protection from H2O2 cell death, % at 20 µM; H2O2 injury protection, ATPLite, 2 h;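 active = compounds giving at least 50% protection of heart cells from peroxide-induced death in the single-dose screen, raw or plate-pattern-corrected value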
Calpain2 inh = blocks pig calpain II enzyme activity. purified calpain II, fluorogenic peptide substrate, 30 min. inhibition, % at 16 µM. 0.37% of 220,000 active. AID 1236;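 active = inhibition above about 50%, limit read from the data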
TAG inh = reduces triacylglycerol accumulation in H9c2 cells; Nile Red lipid (TAG) fluorescence; cells loaded with 200 µM oleic acid; inhibition, % at 12.5 µM; 0.66% of 230,000 active;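 active = pattern-corrected inhibition of lipid staining of at least 50% with the nuclear-stain viability signal not falling by more than 50%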
MIN6 prolif-1 = induces beta-cell replication in MIN6 cells. 0.29% of 330,000 active. MIN6 cells proliferation, ATPlite luminescence, 48 h; cells starved in 0.2% serum; 100% = growth in 10% serum. proliferation, % at 10 µM;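 active = compounds whose signal lies at least 3.5 SD above the mean of all wells on their plate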
MIN6 prolif-2 = confirmation of inducers of beta-cell replication in MIN6 cells; MIN6 beta-cell proliferation, ATPlite luminescence, 48 h; cells kept in 0.2% serum; scaled between 0.2% and 10% serum; shares compounds with MIN6 prolif-1; proliferation increase, % at 50 µM; AID 463095; 920 tested, under 10 active;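 active = proliferation increase above 40% at any of the four tested concentrations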
Of the large screens only hits and unclear results are named; the others gave an inactive call (follow-up assays come after a bar, where shown).

Cc1ccc(F)cc1CNC(=O)C1CCC(=O)N(CC2CCCCC2)C1 (centres undefined)	none (no result: Calpain2 inh, TAG inh)
O=C1OC(Nc2ccc3c(c2)OCO3)c2ccccc21 (centres undefined)	MIN6 prolif-1 5.0 | MIN6 prolif-2 inactive
Cc1[nH]c2ccc(C(=O)OC(C)C(=O)NC3CCCCC3C)cc2c1C (centres undefined)	MIN6 prolif-1 13 (no result: Calpain2 inh) | MIN6 prolif-2 inactive
O=C1c2ccccc2S(=O)(=O)c2cc(C(=O)N3CCN(c4ccccc4)CC3)ccc21	none (no result: Calpain2 inh)
CCOC(=O)c1c(C)[nH]c(C)c1C(=O)COC(=O)/C=C/c1ccccc1[N+](=O)[O-]	MIN6 prolif-1 9.1 (no result: Calpain2 inh) | MIN6 prolif-2 inactive
O=C1C=C(N2CCCCCC2)C2(CCCCC2)O1	none
CCOC(=O)/C(C#N)=C1/C=C(C)c2ccccc2N1	MIN6 prolif-1 7.1 | MIN6 prolif-2 inactive
C=CCOn1c(=O)c(-c2ccc(Br)cc2)[n+]([O-])c2ccccc21	MIN6 prolif-1 8.9 (no result: Calpain2 inh, TAG inh) | MIN6 prolif-2 inactive
CCN(CC)Cc1c(C(=O)N/N=C/c2ccc(C)o2)nnn1-c1nonc1N	MIN6 prolif-1 0.0 (no result: Calpain2 inh, TAG inh) | MIN6 prolif-2 inactive
COc1ccc(S(=O)(=O)N2CCC(C(=O)Nc3cc(Cl)ccc3N3CCOCC3)CC2)cc1OC	none (no result: Calpain2 inh)
NC(=O)C1CC(=O)N(c2ccc(OCc3ccc(F)cc3)cc2)C1 (centres undefined)	none (no result: Calpain2 inh, TAG inh)
O=C(N/N=C/C(Br)=C\c1ccccc1)c1n[nH]c2c1CCC2	none (no result: TAG inh)
CCN(CC)CCn1c(=S)[nH]c2cc(C(=O)NCc3ccc(C)cc3)ccc2c1=O	none (no result: Calpain2 inh, TAG inh)
C/C(=N\NC(=O)c1cc2ccccc2cc1O)c1ccccn1	none (no result: Calpain2 inh, TAG inh)
O=C(NNC(=O)C1CCCO1)c1ccc(Cl)cc1 (centres undefined)	MIN6 prolif-1 8.5 | MIN6 prolif-2 inactive
O=C(c1ccc(Cl)c(Cl)c1)N1CCC(=O)N([C@H](COCc2cccc(C(F)(F)F)c2)Cc2ccccc2)CC1	none (no result: Cardio protect, Calpain2 inh, TAG inh, MIN6 prolif-1)
COc1ccccc1C1CCN(C(=O)c2cnn(-c3ccccc3)c2C)CC1	none
Cn1ccc2c(N3c4ccccc4CCc4ccccc43)cc3c(c21)C1CCC3O1 (centres undefined)	none (no result: Calpain2 inh, TAG inh, MIN6 prolif-1)
CCN(c1ccccc1)S(=O)(=O)c1ccc(C(=O)N2CCN(c3ccccc3F)CC2)cc1	none (no result: Calpain2 inh, MIN6 prolif-1)
Cc1ccc(NC(=O)CN(c2ccccc2F)S(C)(=O)=O)cc1	MIN6 prolif-1 5.1 | MIN6 prolif-2 inactive
N#Cc1c(N)[nH]c(=S)c(C#N)c1-c1ccccc1	none (no result: TAG inh)
O=C(CSCc1cccc(Br)c1)N=Nc1c(O)[nH]c2ccccc12	none
CCOC(=O)CNC(=O)CSc1nc(N(C)C)nc(N2CCOCC2)n1	MIN6 prolif-1 5.5 | MIN6 prolif-2 inactive
Cc1oc2ccc(O)cc2c1C(=O)c1ccc(F)cc1	MIN6 prolif-1 15 (no result: Calpain2 inh) | MIN6 prolif-2 inactive
Cc1ccc(S(=O)(=O)N2CCN(C(=O)COC(=O)/C=C/c3ccc([N+](=O)[O-])cc3)CC2)c(C)c1	none (no result: Calpain2 inh)
COC1=CC(=O)OC12CCCCC2	MIN6 prolif-1 8.2 (no result: TAG inh) | MIN6 prolif-2 inactive
CCN1CCN(Cc2ccc(NC(=O)c3cc(NC(=O)c4ccno4)cc(OC)c3)cc2C(F)(F)F)CC1	none
CC(C)n1cnc2c(N(C)c3cccc(Cl)c3)nc(N(CCO)CCO)nc21	MIN6 prolif-1 17 | MIN6 prolif-2 inactive
CCCNC(=O)c1ccc2c(=O)c(O)c(C)[nH]c2c1	none
O=C(CCC(=O)Nc1ccc(F)cc1)N/N=C/c1ccccc1O	none
Cc1cccc(CNc2ncnc3ccc(-c4ccoc4)cc23)c1	none (no result: Calpain2 inh)
COc1cccc(C2NC(=O)NC(C)=C2C(=O)Nc2ccc(C)cc2)c1OC (centres undefined)	MIN6 prolif-1 5.4 (no result: TAG inh) | MIN6 prolif-2 inactive
CCCN1Cc2cccc(C(=O)NCCc3ccccc3)c2C1=O	MIN6 prolif-1 11 (no result: Calpain2 inh, TAG inh) | MIN6 prolif-2 inactive
CCCn1c(N)c(N(CCOC)C(=O)c2ccccc2)c(=O)[nH]c1=O	none (no result: Calpain2 inh, TAG inh)
COC(=O)C1CCN(C(=O)c2oc3c(Cl)cc(C)cc3c2C)CC1	MIN6 prolif-1 12 (no result: Calpain2 inh, TAG inh) | MIN6 prolif-2 inactive
Cc1ccc(C)c(C(=O)NC(C)CCc2ccccc2)c1 (centres undefined)	none
Cn1nc(C(=O)N2CCN(c3ccc(F)cc3)CC2)c2c1-c1ccccc1S(=O)(=O)C2	none (no result: Calpain2 inh, TAG inh)
Cc1ccnc(NC(=O)c2cc([N+](=O)[O-])cc([N+](=O)[O-])c2)c1	none
COc1ccc(C2c3ccc4ccccc4c3Oc3ncn(CCCO)c(=N)c32)cc1 (centres undefined)	none
CCOC(=O)c1c(C)c2c(=O)[nH]cnc2n1-c1ccccc1	MIN6 prolif-1 9.8 (no result: Calpain2 inh, TAG inh) | MIN6 prolif-2 inactive
COCCn1c(SCC(=O)c2ccccc2)nc2ccccc2c1=O	MIN6 prolif-1 7.8 (no result: TAG inh) | MIN6 prolif-2 inactive
Cc1cc(N2CCOCC2)n2nc(C)c(-c3ccc(Cl)cc3)c2n1	none (no result: Calpain2 inh, TAG inh)
Cc1ccc(S(=O)(=O)N2CCN(c3ncnc4scc(-c5ccc(F)cc5)c34)CC2)cc1	none (no result: Calpain2 inh)
Cc1ccc(C)c(COC(=O)CCN=C2NS(=O)(=O)c3ccccc32)c1	none (no result: Calpain2 inh)
O=[N+]([O-])c1ccc(-n2nnnc2CN2CCCCC2)cc1	MIN6 prolif-1 9.3 | MIN6 prolif-2 inactive
O=C(COC(=O)CCSc1ccccc1)Nc1ccccc1Br	none (no result: Calpain2 inh)
Cc1ccccc1NC(=O)CN1C(=O)NC2(CCc3ccccc32)C1=O (centres undefined)	none (no result: Calpain2 inh)
COC(=O)c1cnc(N2CCOCC2)nc1C(F)(F)F	MIN6 prolif-1 6.3 | MIN6 prolif-2 inactive
CCOC(=O)N1CCN(S(=O)(=O)c2ccc3c4c(cccc24)C(=O)N3)CC1	none (no result: Calpain2 inh)
COc1ccc(CC(=O)N(Cc2ccccc2)C(C)C)cc1	none (no result: Calpain2 inh, TAG inh)
C[C@H]1CN([C@@H](C)CO)C(=O)CCCn2nncc2CO[C@@H]1CN(C)S(=O)(=O)c1ccccc1	none (no result: Calpain2 inh, MIN6 prolif-1)
Nc1ccc2c(=O)[nH][nH]c(=O)c2c1	none (no result: Calpain2 inh, MIN6 prolif-1)
COc1ccc(CNC(C)C2COc3ccccc3O2)c(OC)c1 (centres undefined)	none
COC(=O)N1C(=O)[C@@](CC(C)C)(c2ccccc2)N1C(=O)OC	MIN6 prolif-1 17 (no result: FAS-TE inh, aDG glyco act, Cardio protect, Calpain2 inh, TAG inh) | MIN6 prolif-2 inactive
Cc1ccc(SCCC(=O)N2CCOCC2)cc1	MIN6 prolif-1 5.1 (no result: TAG inh) | MIN6 prolif-2 inactive
CSc1sc(C(=O)N2CCCCC2)c(-c2cccs2)c1C#N	MIN6 prolif-1 6.9 | MIN6 prolif-2 inactive
CN(C)S(=O)(=O)c1cccc(NC(=O)COc2ccccc2C(=O)NCc2ccccc2)c1	MIN6 prolif-1 13 (no result: Calpain2 inh) | MIN6 prolif-2 inactive
CC(C(=O)Nc1ccc(N(C)C)cc1)N1C(=O)c2ccccc2S1(=O)=O (centres undefined)	none (no result: Calpain2 inh)
Clc1ccc(-c2cnc3ccccc3n2)cc1	MIN6 prolif-1 5.4 (no result: TAG inh) | MIN6 prolif-2 inactive
